# Only a selection was taken, and hits are over-represented in it overall. No count for the full screen is at hand. Values without a mark were called inactive.
# Tested on: T1, Caupolican (Caup) homeodomain DNA-binding domain
# T1 sequence: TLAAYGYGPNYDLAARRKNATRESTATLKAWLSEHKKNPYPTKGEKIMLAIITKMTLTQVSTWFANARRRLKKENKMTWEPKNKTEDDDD
# Experiment: PBM E-score (8-mer, recovered from the published 9-mer minima) (E-score (dimensionless, -0.5 to 0.5)); Drosophila protein; higher = stronger relative binding preference, active = 0.31 or more
# Method in brief: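 Caup's homeodomain DNA-binding domain (residues 214-303) was made by in vitro transcription and translation and applied at 100 nM to custom-designed protein binding microarrays. Each value is an enrichment score that gives relative binding preference for a short DNA word, with higher meaning stronger. The 8-mer values were recovered from published 9-mer scores, each of which was the minimum of its two constituent 8-mer scores. A cutoff of 0.31 marks candidate sites.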
row,Sequence,PBM E-score
1,AGACGGAC,-0.0361
2,TACATCAA,0.331 (active)
3,CAATGTAG,0.182
4,AAGTACCA,0.195
5,ACCATGCA,0.0966
6,AGTGACAA,0.255
7,ACGTTCAT,0.101
8,ATGTATCG,0.337 (active)
9,AGCCCGAG,-0.187
10,GACAAACC,0.0748
11,AACTACCT,0.122
12,TAATTATA,0.234
13,AGACATGG,0.329 (active)
14,ACGAACAA,0.298
15,GCGTTACA,0.198
16,AGGTCTCA,-0.08
17,GATTTTAC,0.156
18,AATACATC,0.294
19,ATTTGTTA,0.219
20,CTTAACAC,0.226
21,CACACGAA,0.0926
22,ATATGTCG,0.302
23,CTATTCCA,0.057
24,CGAGCTCA,-0.105
25,CTATACAC,0.0914
26,TAATGTCA,0.258

row,Sequence,PBM E-score
1,ATGTAATG,0.37 (active)
2,ACAAGTAA,0.331 (active)
3,AATTACAT,0.385 (active)
4,AATGTATC,0.314 (active)
5,ACGAACAT,0.349 (active)
6,ACTAGAGC,-0.0268
7,AATGTAGA,0.139
8,ATGACAAC,0.375 (active)
9,CTAGACAA,0.0936
10,AGTTACAC,0.303
11,ACCATATG,0.145
12,CACAAACA,0.24
13,CGTGTAGA,0.29
14,CACCGAAC,0.0165
15,ATAACAGA,0.171
16,AAAGTTTG,0.0257
17,CCAACATC,0.113
18,GAGCGGCA,-0.199
19,GACCGAGA,-0.103
20,ATGACATA,0.379 (active)
21,ATGGCCCC,-0.175
22,GCAACGCC,-0.0458
23,GTATACTA,0.16
24,GGATGCTA,-0.0509
25,GGAGGGAA,-0.186
26,AATATTGC,0.153

row,Sequence,PBM E-score
1,CTGTACGC,0.037
2,ACAACATG,0.441 (active)
3,ACCTACCC,-0.14
4,GGTAAACA,0.213
5,GACTATGA,0.0441
6,ATATGTTC,0.347 (active)
7,AACAAGCA,0.308
8,AGAGTCGG,-0.0944
9,AATGAACC,-0.0632
10,ACGGCTTG,-0.133
11,CAGCGAAC,0.0117
12,CTGACATA,0.22
13,CCTCCAAC,-0.102
14,AGCATGGA,0.0568
15,ATTGTGTA,0.283
16,GTGTTACA,0.381 (active)
17,ATATCTAC,0.166
18,AGCATGTA,≥ 0.413 (active)
19,TCAAGCAA,0.0149
20,AACGGGTA,0.0722
21,GTGTCAAA,0.294
22,ATCTTGTC,0.308
23,AACGATGC,-0.051
24,CCTCTGGA,-0.169
25,ACCGACTA,0.0195
26,ACGTACAC,0.333 (active)

row,Sequence,PBM E-score
1,GCCACCTA,-0.192
2,TGTCATAA,0.338 (active)
3,GTCATGGA,-0.0262
4,AATTAACC,0.0386
5,GTTGTGTA,0.298
6,CATGTTGG,0.285
7,GATTTACA,0.246
8,GTCGTACA,0.352 (active)
9,ACATGTAG,0.476 (active)
10,GATCGCAC,0.0699
11,CTGGTACA,0.319 (active)
12,CTCACCCC,-0.125
13,CACACCGA,0.0554
14,AACACGTT,0.292
15,GTCAACCA,0.0944
16,AAAGGTGC,-0.0982
17,GCCACCAC,-0.199
18,ATCTGATG,0.072
19,ATACACAT,0.311 (active)
20,AACTACAG,0.177
21,CTATGTGC,0.0747
22,GTTACAGA,0.172
23,CATGTCGA,0.412 (active)
24,GTGTGTAA,0.275
25,AACAAAAC,0.179
26,AGGAAGAA,-0.0327

row,Sequence,PBM E-score
1,ATGTATGG,0.157
2,ATCATGTC,≥ 0.42 (active)
3,ACTTGTTC,0.33 (active)
4,GGGATATA,-0.0036
5,ACTTGTAG,0.297
6,AGTACATG,0.45 (active)
7,AGCGGGGG,-0.28
8,GCTGTATA,0.194
9,ACATGAGT,0.305
10,AAATTACT,0.124
11,GACACATA,0.264
12,GTTTTTGA,0.084
13,GCCATAAC,0.0397
14,CGACCCGA,-0.151
15,TATGTCAA,≥ 0.359 (active)
16,TATGTTCA,0.324 (active)
17,ATGCATGC,0.107
18,CATGTCGG,0.357 (active)
19,GTATGTCA,0.345 (active)
20,ACAAATGG,0.193
21,CTGACTGC,-0.0466
22,ACCCAACT,-0.0182
23,CCGTACAA,0.152
24,CCATGACA,0.137
25,CGCATGCC,-0.0847
26,GTGTTGTA,0.395 (active)

row,Sequence,PBM E-score
1,CTGTATAA,0.186
2,GCTAGATA,0.0474
3,GTGGCTTA,-0.0913
4,CCCATAAC,0.0433
5,GTGACATA,0.312 (active)
6,GTTTGTAA,0.198
7,TAGGTACA,0.271
8,GGTACATA,0.282
9,AAGTACAC,0.288
10,ATCACATA,0.239
11,GCAAGTTA,0.0766
12,AAGGGCGC,-0.172
13,AGCATGAT,0.197
14,CCCCATGC,-0.233
15,ATATGTGC,0.118
16,CCCATCCG,-0.202
17,CGTCGACA,0.116
18,ATGTTGTA,0.431 (active)
19,ACCTGTAT,0.222
20,GATGGGGC,-0.192
21,GACATGTC,0.437 (active)
22,ACATGCGG,0.195
23,ATATCGTC,0.107
24,CCATGTCC,0.292
25,ACACATGG,0.167
26,ATACATGA,0.4 (active)

row,Sequence,PBM E-score
1,CGAACACG,0.258
2,ATGTTTTC,0.33 (active)
3,GTTGTTAA,0.349 (active)
4,ATATAGCC,0.0657
5,ACCTCCGA,-0.0504
6,CAGGTACA,0.298
7,AGCACATC,0.0585
8,AACATCAA,≥ 0.316 (active)
9,CCCAAGCA,-0.0938
10,CACATGAG,0.0472
11,AGGGTATC,-0.045
12,CCGCAGCC,-0.25
13,ATCACAAC,0.212
14,CATCATGA,0.11
15,CGCGTGTA,0.285
16,GTTAGTGA,0.152
17,AATGTCGC,0.191
18,ACGGTGGC,-0.158
19,CATACATG,0.44 (active)
20,GAACATGA,0.421 (active)
21,CATGCTGG,0.0451
22,CTGTTACA,0.33 (active)
23,GATGTCTA,0.23
24,ACTGACCC,-0.14
25,GCGGTTCA,-0.101
26,CTACATTA,0.199

row,Sequence,PBM E-score
1,GTATGTGA,0.193
2,GCTTGGAC,-0.0623
3,GTTAGGAA,0.0363
4,CTGTACGA,0.203
5,ACCACGTG,0.0775
6,ACCATAAT,0.119
7,ACTGAGTC,-0.0541
8,GGTGTAAC,0.205
9,AACAAGTC,0.278
10,ATGACAGG,0.117
11,ATCGACGG,-0.105
12,CGACATTA,0.202
13,CTCACAAG,0.0655
14,CCATATAA,0.0843
15,CATGTGTA,0.308
16,AGGAGGAG,-0.188
17,AACAATGT,0.345 (active)
18,TCTGTACA,0.281
19,GACATAAC,0.325 (active)
20,AAATACAG,0.132
21,GAGATAGC,-0.0575
22,GAAGTACA,0.269
23,CGTGTACA,≥ 0.441 (active)
24,ATACCAGC,-0.0192
25,ATTACTCA,0.112
26,GAAGTGAC,0.0523

row,Sequence,PBM E-score
1,AATAAATA,0.202
2,ATAACAAA,0.205
3,ACCAGGCT,-0.045
4,GCATGGCA,-0.0563
5,GCCCGTAC,-0.0447
6,CCGAGTCG,-0.169
7,CAACACAA,0.241
8,GTGTACAA,0.396 (active)
9,TACAAAGA,0.239
10,GCCGCCCA,-0.275
11,TTACAAAA,0.203
12,CCTATGTC,0.176
13,GCTTCCAC,-0.182
14,TCTTGTAA,0.371 (active)
15,GTTATACA,0.329 (active)
16,AAATACAA,0.327 (active)
17,GACAAATA,0.218
18,AATGTTAA,0.291
19,TGGTACAA,0.358 (active)
20,AGACATCG,0.0873

# — the supplement of paper PMC3724861
